The values below come from PubChem BioAssay.

The structures appear in SMILES notation. Activity calls are given as the source filed them.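 The calls were made as follows, unless noted: active = NADPH fluorescence slope more negative than the mean of all samples by about 3 SD, 99.7% confidence; inactive = the rest.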

The nature of experiment [1]: inhibitors of TNFa-induced NFkB p65 translocation, primary screen, imaging, HUVEC, MLSMR starter and 10KST1 sets (AID 438;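 active = inhibition above 20% together with a positive visual image hit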;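 also: compound added about 3h40 before a 20 min TNFalpha stimulation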;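 as to inhibition: signal is the nuclear over cytoplasmic p65 intensity ratio per well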). The following applies: HUVEC TNFa-induced p65 nuclear translocation; cell count: measured here: nuclei count (cytotoxicity indicator), at 2.08 µM; inhibition: at 2 µM, stronger effect = higher value, 0% TNFa-plus-vehicle, 100% no-TNFa wells.
Experiment [2] can be described thus: reduction of polyQ htt aggregates in cells – imaging, exon1htt(103Q)mCFP cells, high-content imaging, primary screen (AID 483;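 active = visual image review flags a hit and inhibition of aggregation exceeds 20%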;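 also: compound exposure lasted 3 days before fixation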;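 as to nuclei count: percent of the per-plate median nuclei count of sample wells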). The following applies: exon1htt(103Q)mCFP cell line, aggregate imaging, at 2 µM; inhibition of aggregation: stronger effect = higher value; nuclei count: measured here: cell count, toxicity.
A short description of experiment [3]: endothelial E-selectin expression blockers – imaging, HUVEC, immunofluorescence, MLSMR starter and 10KST1 sets, primary screen (AID 487;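 active = visually confirmed hit in the image check and inhibition above 20%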;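 as to inhibition: signal is fraction of cell area covered by stained E-selectin grains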;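 as to nuclei count: 100% = median nuclei count of all wells on the same plate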). As to conditions: HUVEC TNFalpha-induced E-selectin immunofluorescence imaging, at 2 µM; inhibition: stronger effect = higher value; nuclei count: measured here: cell number, toxicity.
Experiment [4] addresses Voltage-gated potassium channel subunit beta-2 (Rattus norvegicus) (UniProt P62483). Description: inhibitors of rat Kvbeta2 reductase activity – biochemical, NADPH fluorescence, primary screen (AID 622;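 active = fluorescence slope higher than the sample average by over 3 SD, cut at about -0.22 in these data, passing the limit was not always enough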;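 also: slope of raw intensity against log time taken from 70 to 1610 s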). As to conditions: recombinant KvBeta, 4-cyanobenzaldehyde reduction, at 10 µM, stronger effect = higher value.
The target is the same in experiment [5]. Description: enhancers of rat Kvbeta2 NADPH turnover – biochemical, NADPH fluorescence, primary screen (AID 623).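 Also: fluorescence intensity change per second fitted from 20 to 320 s.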 The following applies: Recombinant KvBeta, NADPH fluorescence decrease slope, 10 min; at 10 µM; stronger effect = lower value.
Experiment [6] has as its target Alpha-2C adrenergic receptor (Homo sapiens) (UniProt P18825). Description: compounds altering alpha2C-coupled GIRK flux – cell-based, HEK293 alpha2C/GIRK1/2, thallium flux, primary screen (AID 624;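 active = fluorescence slope after compound addition differing from the mean of all screened samples at 99.7% confidence, in either direction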;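 also: slope of fluorescence ratio to pre-addition baseline per second over 15 to 24 s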). As to conditions: thallium flux BTC fluorescence, at 10 µM, actives lie on both sides.
Experiment [7] can be described thus: blockers of RIG-like receptor reporter activation – cell-based, Sendai virus stimulus, luciferase, 10K MLSCN set, TLR/RLR signaling modifier project, primary screen (AID 602276;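 active = inhibition at or above 50% at 10 µM; inactive = inhibition below 50%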;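 also: firefly luciferase from ISG56 promoter only with Renilla not read in this screen; 0% = Sendai virus plus DMSO and 100% = medium plus DMSO without virus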). As to conditions: HEK293 RL24 IRF3 luciferase reporter, at 10 µM, stronger effect = higher value.
A short description of experiment [8]: TLR3 IRF3 reporter activation blockers – cell-based, poly I:C stimulus, luciferase, 10K MLSCN set, primary screen (AID 602277;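 active = inhibition of the reporter signal at or above 50%; inactive = inhibition below 50%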). The following applies: HEK293-TLR3 RL24 IRF3 luciferase reporter, at 10 µM, stronger effect = higher value. On the technique in general: A reporter such as luciferase makes a cellular process visible.

Sequence of Alpha-2C adrenergic receptor (Homo sapiens) (P18825 whole entry, looked up): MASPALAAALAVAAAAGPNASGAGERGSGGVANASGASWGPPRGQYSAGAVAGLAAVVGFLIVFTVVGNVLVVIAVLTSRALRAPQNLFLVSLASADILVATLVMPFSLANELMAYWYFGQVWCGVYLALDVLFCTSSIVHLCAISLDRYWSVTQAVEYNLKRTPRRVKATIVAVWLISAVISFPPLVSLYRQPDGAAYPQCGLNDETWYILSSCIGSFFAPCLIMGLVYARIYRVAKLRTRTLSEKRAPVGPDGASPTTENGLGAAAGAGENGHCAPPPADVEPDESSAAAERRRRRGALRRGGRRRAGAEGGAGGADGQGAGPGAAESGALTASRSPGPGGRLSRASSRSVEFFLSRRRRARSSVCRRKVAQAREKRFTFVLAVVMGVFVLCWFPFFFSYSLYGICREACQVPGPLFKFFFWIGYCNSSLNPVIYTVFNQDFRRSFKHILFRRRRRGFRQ
Sequence of Voltage-gated potassium channel subunit beta-2 (Rattus norvegicus) (P62483 whole entry, looked up): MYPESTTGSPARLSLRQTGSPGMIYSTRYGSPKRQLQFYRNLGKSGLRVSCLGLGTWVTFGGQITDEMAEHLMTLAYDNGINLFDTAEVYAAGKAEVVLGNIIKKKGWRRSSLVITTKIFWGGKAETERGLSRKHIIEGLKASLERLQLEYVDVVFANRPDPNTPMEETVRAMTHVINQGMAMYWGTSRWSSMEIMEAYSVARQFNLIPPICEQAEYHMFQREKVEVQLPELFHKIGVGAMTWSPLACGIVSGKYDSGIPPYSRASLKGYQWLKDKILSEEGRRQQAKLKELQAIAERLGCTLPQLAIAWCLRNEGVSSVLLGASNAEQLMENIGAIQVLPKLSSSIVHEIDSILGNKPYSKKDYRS

Consider `O=c1c[n+]([O-])c2ccccc2n1OCc1c(F)cccc1F`, for which, in experiment [1], the cell count is 744. The inhibition (commonly the change of the read-out against control, counted positive when it falls) in experiment [1] is -6% (inactive); in experiment [3], -236% (inactive); in experiment [7] it was 18% (inactive); in experiment [8] it was 24.8% (inactive). In addition, the inhibition of aggregation in experiment [2] is -13.7% (inactive). Besides, the nuclei count stood at 87.6% in experiment [2] and 110% in experiment [3]. Moreover, the fluorescence slope in experiment [4] was -0.425 (inactive). In addition, in experiment [5], the NADPH fluorescence slope is -2.4e-05 (inactive). Also, the slope in experiment [6] is 0.00594 (inactive).

As to `COCCSc1ccccc1C(=O)Nc1nncs1`, the cell count in experiment [1] is 659. For the same molecule, the inhibition in experiment [1] is -27.6% (inactive); in experiment [3] it was -60.7% (inactive); in experiment [7] it was -7.19% (inactive); in experiment [8] it was 2.28% (inactive). Further, the inhibition of aggregation in experiment [2] is -7.4% (inactive). Further, the nuclei count was found to be 99.6% in experiment [2] and 112% in experiment [3]. The fluorescence slope in experiment [4] was -0.598 (inactive). Moreover, in experiment [5], the NADPH fluorescence slope is -2.1e-05 (inactive). The slope in experiment [6] was 0.00672 (inactive).

Consider `O=C(Cn1cc2c(n1)CCCC2)NCCc1ccccc1`, for which the cell count in experiment [1] came out at 792. For the same molecule, the inhibition in experiment [1] was -3.7% (inactive); in experiment [3], -47.8% (inactive); in experiment [7], 5.6% (inactive); in experiment [8], 31.9% (inactive). Besides, the inhibition of aggregation in experiment [2] is 0.9% (inactive). Besides, the nuclei count in experiment [2] was determined as 106%; in experiment [3], 118%. Moreover, the fluorescence slope in experiment [4] was -0.428 (inactive). Moreover, the NADPH fluorescence slope in experiment [5] was -2.6e-05 (inactive). Also, the slope in experiment [6] is 0.00628 (inactive).

In the case of `Cc1cc(C)n2cc(CSc3nnnn3-c3ccc(Cl)cc3)nc2n1`, in experiment [1], the cell count stood at 446. Moreover, the inhibition in experiment [1] was 2.4% (inactive); in experiment [3], 15.8% (inactive); in experiment [7], 19.2% (inactive); in experiment [8] it was 16.6% (inactive). Besides, the inhibition of aggregation in experiment [2] was -22.5% (inactive). Besides, the nuclei count came to 99.6% in experiment [2] and 91.8% in experiment [3]. Further, in experiment [4], the fluorescence slope was -0.517 (inactive). In experiment [5], the NADPH fluorescence slope was -3.7e-05 (inactive). In addition, in experiment [6], the slope was 0.00492 (inactive).

In the case of `O=C(Nc1cccc(-c2nnc(-c3ccccc3)o2)c1)C1CCCCC1`, the cell count in experiment [1] is 666. The inhibition in experiment [1] was -2.8% (inactive); in experiment [3] it was -21.3% (inactive); in experiment [7], -20.4% (inactive); in experiment [8], -62.4% (inactive). In addition, the inhibition of aggregation in experiment [2] is -15.1% (inactive). Moreover, the nuclei count in experiment [2] is 109%; in experiment [3] it was 116%. For the same molecule, the fluorescence slope in experiment [4] was -0.589 (inactive). Moreover, the NADPH fluorescence slope in experiment [5] was -1.7e-05 (inactive). Also, in experiment [6], the slope was 0.00531 (inactive).

`CCOc1cc(S(=O)(=O)Nc2ccccn2)ccc1F`: the cell count in experiment [1] came out at 382. Further, the inhibition in experiment [1] was 4.8% (inactive); in experiment [3], 29.7% (inactive); in experiment [7], 5.64% (inactive); in experiment [8], -11.5% (inactive). Besides, in experiment [2], the inhibition of aggregation is 0.1% (inactive). Further, the values for the nuclei count in experiment [2] and in experiment [3] were 107% and 99.7%, respectively. In experiment [4], the fluorescence slope is -0.62 (inactive). Moreover, the NADPH fluorescence slope in experiment [5] was 4.6e-06 (inactive). Moreover, the slope in experiment [6] is 0.0046 (inactive).

As for `CCOC(=O)c1sc(=NC(=O)c2ccc(OC)c(OC)c2)n(C)c1C`, the cell count in experiment [1] is 642. Further, the inhibition in experiment [1] was 10.1% (inactive); in experiment [3] it was 47.2% (inactive); in experiment [7] it was -16.4% (inactive); in experiment [8], -82.7% (inactive). The inhibition of aggregation in experiment [2] is 3.7% (inactive). Besides, the nuclei count in experiment [2] worked out at 93.8%; in experiment [3] it was 75.6%. Also, in experiment [4], the fluorescence slope is -0.583 (inactive). Also, the NADPH fluorescence slope in experiment [5] is -2.7e-05 (inactive). The slope in experiment [6] was 0.00657 (inactive).

In the case of `O=C(Nc1ccc2c(c1)OCCO2)C1CCCN(S(=O)(=O)c2cnc[nH]2)C1` (centres undefined), the cell count in experiment [1] turned out to be 628. Further, the inhibition was 4.1% (inactive) in experiment [1], -29.5% (inactive) in experiment [3], -16.1% (inactive) in experiment [7] and -6.55% (inactive) in experiment [8]. Besides, in experiment [2], the inhibition of aggregation was -8% (inactive). The nuclei count in experiment [2] came to 102%; in experiment [3], 114%. In addition, the fluorescence slope in experiment [4] was -0.563 (inactive). The NADPH fluorescence slope in experiment [5] was -4.5e-07 (inactive). Besides, in experiment [6], the slope is 0.00662 (inactive).

Consider `COc1ccc(C2CC(c3ccc(Cl)cc3Cl)Nc3nc(N)nn32)cc1` (centres undefined), for which, in experiment [1], the cell count is 578. Moreover, the inhibition was 2.3% (inactive) in experiment [1], -10.3% (inactive) in experiment [3], 13.9% (inactive) in experiment [7] and 36.6% (inactive) in experiment [8]. For the same molecule, in experiment [2], the inhibition of aggregation is -1.8% (inactive). For the same molecule, the nuclei count worked out at 105% in experiment [2] and 102% in experiment [3]. The fluorescence slope in experiment [4] is -0.593 (inactive). Besides, in experiment [5], the NADPH fluorescence slope is 1.1e-05 (inactive). For the same molecule, the slope in experiment [6] was 0.00847 (inactive).

Turning to `CCc1nnc(NC(=O)C2Cc3ccccc3CN2S(=O)(=O)c2cccs2)s1` (centres undefined), the cell count in experiment [1] worked out at 521. Also, the inhibition in experiment [1] is -10.2% (inactive); in experiment [3] it was -57.1% (inactive); in experiment [7], -21.3% (inactive); in experiment [8], -50.1% (inactive). The inhibition of aggregation in experiment [2] was -27.6% (inactive). Moreover, the figures for the nuclei count in experiment [2] and in experiment [3] were 116% and 117%, respectively. Moreover, the fluorescence slope in experiment [4] is -0.482 (inactive). Besides, the NADPH fluorescence slope in experiment [5] was -2.6e-05 (inactive). Moreover, the slope in experiment [6] is 0.00706 (inactive).

As to `Cc1nn(CC(O)Cn2c3c(c4ccccc42)CCN(C)C3=O)c(C)c1Br` (centres undefined), the cell count in experiment [1] is 363. Besides, the inhibition is -4.7% (inactive) in experiment [1], 45.5% (inactive) in experiment [3], 21.6% (inactive) in experiment [7] and 21.9% (inactive) in experiment [8]. In experiment [2], the inhibition of aggregation was 10.5% (inactive). In addition, the nuclei count in experiment [2] worked out at 101%; in experiment [3], 75.2%. The fluorescence slope in experiment [4] is -0.427 (inactive). For the same molecule, the NADPH fluorescence slope in experiment [5] is -3e-05 (inactive). The slope in experiment [6] was 0.00532 (inactive).

For `COCCNC(=O)C(c1ccc(O)cc1)N(Cc1ccco1)C(=O)CCC(=O)Nc1nccs1` (centres undefined), in experiment [1], the cell count worked out at 474. Besides, the inhibition in experiment [1] is 6.7% (inactive); in experiment [3], -52.2% (inactive); in experiment [7], -12.6% (inactive); in experiment [8], 14.7% (inactive). The inhibition of aggregation in experiment [2] is 0.1% (inactive). Also, the nuclei count worked out at 102% in experiment [2] and 116% in experiment [3]. For the same molecule, in experiment [4], the fluorescence slope was -0.499 (inactive). The NADPH fluorescence slope in experiment [5] is 4.7e-06 (inactive). Moreover, the slope in experiment [6] was 0.0061 (inactive).

In the case of `CCOC(=O)N1CCN(C(=O)Cn2ncn3nc(-c4cccs4)cc3c2=O)CC1`, in experiment [1], the cell count was 313. For the same molecule, the inhibition in experiment [1] is -0.8% (inactive); in experiment [3] it was 9.5% (inactive); in experiment [7], -1.73% (inactive); in experiment [8], -47.5% (inactive). Also, the inhibition of aggregation in experiment [2] is 14.8% (inactive). The nuclei count amounted to 79.5% in experiment [2] and 88.5% in experiment [3]. In addition, the fluorescence slope in experiment [4] is -0.404 (inactive). The NADPH fluorescence slope in experiment [5] was 2e-05 (inactive). The slope in experiment [6] is 0.00387 (inactive).

`CCCCCn1c(CN2CCN(C(=O)c3ccco3)CC2)nc2c1c(=O)n(C)c(=O)n2C`: the cell count in experiment [1] was 726. The inhibition is -14.6% (inactive) in experiment [1], -13.1% (inactive) in experiment [3], 1.47% (inactive) in experiment [7] and 11.3% (inactive) in experiment [8]. The inhibition of aggregation in experiment [2] was -17.8% (inactive). Moreover, the nuclei count turned out to be 103% in experiment [2] and 113% in experiment [3]. In experiment [4], the fluorescence slope was -0.57 (inactive). For the same molecule, the NADPH fluorescence slope in experiment [5] is -5.2e-05 (inactive). Moreover, the slope in experiment [6] is 0.00727 (inactive).
